Measurements: the supplement of paper PMC6555819

Assays:
Assay in all cases: PBM binding z-score (relative to random genomic background probes); higher = stronger binding; sequences stand for … in GC…GCGATTGACAGCGTAGAATGAAGG
[1] = system: RARb homodimer (NR concentration 270 nM)
In short: (§1)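 Custom Agilent 4×180K protein-binding microarrays carried double-stranded probes. Their 34-nt variable regions held direct-repeat seeds, single-nucleotide variants, half-site ablations and random human genomic background sequences. Arrays were incubated 1 h with ligand-free nuclear receptor dimers in PBS pH 7.4, 2% milk, 0.02% Triton X-100, 1 mM DTT, 0.2 mg/mL BSA and 0.4 mg/ml salmon testes DNA. Antibodies against each partner (one per run) detected binding, and scanned fluorescence was regression-normalized. Binding z-scores use random background probes as reference.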

[2] = system: RARg:RXRa (NR concentration 270 nM, RXRa partner concentration 90 nM)
In short: as §1

[3] = system: RARg homodimer (NR concentration 270 nM)
In short: as §1

[4] = system: RXRa DBDmut IVT, anti-RXR (DBD mutation: RXRa K156A/R161A, NR concentration 90 nM)
In short: as §1

[5] = system: RXRa homodimer (NR concentration 180 nM)
In short: as §1

[6] = system: THRa:RXRa (NR concentration 90 nM, RXRa partner concentration 90 nM)
In short: as §1

[7] = system: THRa homodimer (NR concentration 90 nM)
In short: as §1

[8] = system: VDR homodimer (NR concentration 270 nM)
In short: as §1

Row | Sequence | PBM binding z-score [1] | PBM binding z-score [2] | PBM binding z-score [3] | PBM binding z-score [4] | PBM binding z-score [5] | PBM binding z-score [6] | PBM binding z-score [7] | PBM binding z-score [8]
1 | AGAATGATGTTATACGTAGATCAGGGAAGAAAGT | -0.0497 | 0.194 | 0.393 | -0.231 | -0.0318 | -0.0993 | -0.533 | -0.17
2 | CCTTACGGGGCACTGACAGGTTATAGCATTTGGA | 0.4 | 0.997 | 0.998 | 0.12 | 0.44 | 0.141 | -0.73 | -0.309
3 | TCTAGTTGGTCACGGAGGTCACACACGACGGGTA | 4.44 | 4.66 | 4.79 | 0.886 | 4.58 | 3.61 | 2.53 | 3.25
4 | ACTATTTGTTGACTTAGGGCAACCGATACGACGC | 1.01 | 0.754 | 1.08 | 0.742 | 0.588 | 1.12 | 0.816 | 0.486
5 | CCTTACGGGGCACTCCAGGTTATAGCATCGGAGT | 0.528 | 0.714 | 0.823 | -0.513 | 0.523 | 3.58 | -0.229 | 0.0884
6 | GCGACTGGGGCAAAGCAGGTTACCACAAGGTTGG | 1.08 | 0.456 | 0.439 | -0.219 | 0.39 | 3.04 | -0.328 | -0.626
7 | TAGCCTAGGTCATTGGGCCAGTATCGTACGCATC | 2.91 | 3.85 | 4 | 1.73 | 2.84 | 2.87 | 1.01 | 1.43
8 | CCTACTGGGCAATTCAGAGGTCATTGATCATATG | 3.57 | 3.21 | 2.73 | 0.679 | 3.76 | 2.98 | 1.16 | 3.05
9 | GCTAGTTGGTCAGTAAAAGGTCAGACACCGGTCG | 4.8 | 4.68 | 4.27 | 0.252 | 3.55 | 2.64 | 0.737 | 0.607
10 | CATCCAAGGTCAGAGAGGTCAGTGAATGCCGAGT | 5.53 | 6.35 | 7.37 | 3.51 | 6.54 | 4.43 | 2.83 | 6.11
11 | GGAACGAGGGCAAGTTGATAGCAGAGTTTGATGG | 1.67 | 1.68 | 2.25 | 2.42 | 0.781 | 1.3 | 0.0645 | 1.9
12 | ACAGACAGGTGATCAAGGTAACTCAGGCTATCAT | 0.159 | 0.183 | 0.508 | -0.511 | 0.28 | 1.72 | 0.997 | -0.138
13 | CGAACTAGGTCAGAACATGACAGTGAAGGATGAT | 1.74 | 2.34 | 2.89 | 0.671 | 1.33 | 1.24 | 0.0482 | 0.133
14 | TTACCAAGGTGAGCTGAGCTCGTTGATCCAACTC | -0.157 | -0.164 | -0.277 | -0.78 | 0.0974 | 1 | -0.222 | -0.959
15 | TTACCAAGGTGAGCTGAGGTCGTTGCTCCAACTC | 1.57 | 0.912 | 0.763 | 0.505 | 1.26 | 4.78 | 2.1 | 1.93
16 | TAGCCTAGGTCATTCAGGAGCCAGTATAGAAAGC | 2.45 | 4.25 | 4.41 | 1.37 | 2.96 | 2.68 | 0.478 | 1.09
17 | TGACCAAGGTGAGCTGAGGTCGTTGATCCAACTC | 1.63 | 1.46 | 1.17 | -0.41 | 1.52 | 4.69 | 1.8 | 1.7
18 | ATCGAAAGGTAGTGAGGTGAGTATACAGAAAGGC | 0.406 | 0.407 | 0.62 | -0.693 | 0.164 | 1.5 | 0.917 | -0.237
19 | CATACTAGGTCAAGGTCAAAGTCGGTTTGTGCCA | 5.08 | 6.18 | 6.66 | 3.15 | 5.93 | 4.24 | 3.85 | 4.88
20 | TCATATAGGTAAATGTGAAAGTCGAACGATATGA | -0.396 | 0.293 | 0.464 | 0.849 | 0.579 | -0.0536 | -0.354 | 0.207
21 | ATTGAAAGGTCGACGAGGTGAGTATACACCGTTT | 3.13 | 4.19 | 4.05 | 1.2 | 4.31 | 3.89 | 1.14 | 1.58
22 | TTACCAAGGTGAGCTGAGATCGTTGATCCAACTC | -0.439 | -0.0165 | 0.151 | -1.09 | -0.0334 | 1.1 | -0.431 | -0.976
23 | TCTTGTAGATCAGAAGGTTAAGAAAGCTGGCCAA | 1.17 | 0.818 | 0.198 | 0.89 | 1.31 | 0.538 | -0.485 | -0.118
24 | TTACCAAGGTGAAGGTCGGTGATCCCTCTGTAGA | 1.61 | 1.3 | 0.916 | -0.375 | 1.5 | 2.21 | 0.976 | 0.13
25 | ATCTCTAGGTAAGACTCCGTTCAGTGAAGAACGC | 0.62 | 0.111 | 0.108 | 0.35 | -0.00325 | 0.381 | 0.809 | 0.435
26 | TAGCCTAGGTCATGGGGCAGTATACCACGCGAAC | 2.71 | 4.3 | 4.2 | 0.354 | 3.61 | 3.23 | 1.44 | 0.585
27 | TCTGCTAGGTAAACGATGGTCAGCTAATCTGCTA | -0.48 | -0.193 | -0.441 | -0.148 | 0.132 | -0.11 | -1.01 | -0.963
28 | CTCGAAAGGTCGTGCTCACGTGAGTATACCAAAC | 2.82 | 4.15 | 3.6 | 1.95 | 4.71 | 2.41 | -0.0324 | 1.06
29 | CCTATTAGATGACCATAAGGGCAACCGAAGCTCG | 1.98 | 1.02 | 1.2 | 0.541 | 0.88 | 1.69 | 1.19 | 0.819
